Most compounds without a hit are left out; they make up all but 1.3% or so of the library.
VACV mCherry inh = qHTS for Stage-Specific Inhibitors of Vaccinia Orthopoxvirus: mCherry Reporter Primary qHTS; Vaccinia virus mCherry reporter infection, fluorescence; Potency, µM (titrated, usually from 36.5 µM), hits mostly inhibitors; 0.63% of 310,000 active; AID 720579, 2013; calls by dose curve; tested in A549 cells; further: nearly all actives have a fitted effect of over 35% in size
SARS PLP yeast = qHTS of Yeast-based Assay for SARS-CoV PLP. S. cerevisiae expressing SARS-CoV PLpro, growth rescue. 0.19% of 330,000 active. Potency, µM (titrated, usually from 32.9 µM), hits mostly activators; calls by dose curve; further: nearly all actives have a fitted effect of over 55% in size
Vaccinia Venus = qHTS for Stage-Specific Inhibitors of Vaccinia Orthopoxvirus: Venus Reporter Primary qHTS | Vaccinia virus Venus reporter expression, fluorescence | Potency, µM (doses to about 36.5 µM), usual class: inhibitors | 0.46% of 330,000 active | AID 720580, 2013; calls by dose curve; tested in A549 cells; further: nearly all actives have a fitted effect of over 30% in size
AMA1 RON2 block = qHTS for Inhibitors of AMA1-RON; Towards Development of Antimalarial Drug Lead: Primary Screen; Plasmodium falciparum AMA1 (3D7) - RON2 peptide interaction; AlphaScreen AMA1-biotinylated RON2 peptide binding; Potency, µM (doses to about 58.2 µM), usual class: inhibitors; 0.2% of 360,000 active; further: nearly all actives have a fitted effect of over 45% in size
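AMA1 (3D7) with his tag at 25 nM final met compounds first, then biotinylated RON2 peptide at 25 nM; detection used donor plus acceptor beads, 10 µg/mL apiece, read by AlphaScreen after 30 min at room temperature.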
AmpC inh no detg = qHTS Inhibitors of AmpC Beta-Lactamase (assay without detergent); AmpC nitrocefin hydrolysis, absorbance 480 nm, 0.0001% Triton; Potency, µM (top dose mostly 57.1 µM), actives largely listed as inhibitors; 0.52% of 330,000 active; further: nearly all actives have a fitted effect of over 20% in size
Target sequence (P00811 whole entry, looked up): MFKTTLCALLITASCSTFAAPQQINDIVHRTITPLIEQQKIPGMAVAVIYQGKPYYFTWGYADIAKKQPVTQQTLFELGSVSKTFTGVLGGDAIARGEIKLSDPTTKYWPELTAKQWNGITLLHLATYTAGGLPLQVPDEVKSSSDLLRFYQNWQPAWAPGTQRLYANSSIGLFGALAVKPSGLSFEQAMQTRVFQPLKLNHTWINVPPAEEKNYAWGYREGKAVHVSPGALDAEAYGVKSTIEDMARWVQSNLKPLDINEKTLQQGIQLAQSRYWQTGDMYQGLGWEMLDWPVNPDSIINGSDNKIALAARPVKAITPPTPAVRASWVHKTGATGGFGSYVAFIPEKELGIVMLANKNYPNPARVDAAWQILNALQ
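20 mM phosphate pH 7.0 + 0.01% (detergent screen) or 0.0001% Triton X-100; 5.3 nM AmpC reagent; cpd preinc 15 min RT; nitrocefin (800 uM stock) to start; A480 q20 s × 4 min; Activity was normalised to no-enzyme and no-compound control wells.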
AmpC inh detg = qHTS Inhibitors of AmpC Beta-Lactamase (assay with detergent) | P00811 | AmpC hydrolysis of nitrocefin, absorbance 480 nm, 0.01% Triton | Potency, µM (highest dose often 114 µM), hits mostly inhibitors | 0.041% of 370,000 active; further: nearly all actives have a fitted effect of over 25% in size
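20 mM phosphate pH 7.0 + 0.01% (detergent screen) or 0.0001% Triton X-100; 5.3 nM AmpC reagent; cpd preinc 15 min RT; nitrocefin (800 uM stock) to start; A480 q20 s × 4 min; Activity was normalised to no-enzyme and no-compound control wells.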
A number is an active result; i = inactive; ? = inconclusive; nt = not tested or not shown; [ ] = remark or other dose. Unless noted, the call rests on the fitted dose curve; in most records, active means well fitted curve in the direction sought with a large enough effect; inconclusive means small, poorly fitted or top-dose-only effect, or another doubt; inactive means no such curve, though single readings can be large; an effect the other way counts as inactive or inconclusive.

SMILES	VACV mCherry inh	SARS PLP yeast	Vaccinia Venus	AMA1 RON2 block	AmpC inh no detg	AmpC inh detg
COc1cc(/C=N/NC(=O)c2cc(-c3ccccc3OC(C)C)nc3ccccc23)ccc1O	13µM	i	i	i	i	?
COc1cc(/C=C(/C#N)c2nc3ccccc3c(=O)[nH]2)ccc1O	i	i	i	i	28µM	i
C=CCN(c1ccc(F)cc1)S(=O)(=O)c1cc(C(=O)NC2CC2)ccc1Cl	i	nt	i	i	nt	nt
CN(CC(=O)Nc1ccc(F)cc1)C(=O)COc1ccccc1Cc1ccccc1	i	i	?	i	35µM	i
COc1ccc(/C=C/C(=O)NC(=S)NNC(=O)Cc2cccs2)cc1OC	i	i	i	i	i	i
Cc1cccnc1C(NC(=O)C1CCN(Cc2cn(C)c3ccccc23)CC1)c1ccc(Cl)cc1 (stereo not given)	14µM	nt	11µM	i	nt	nt
COc1ccccc1CNC(=O)c1ccc(-c2ccccc2Cl)o1	?	i	?	i	i	?
Cc1cc(N/N=C/c2cccc([N+](=O)[O-])c2)nc(-n2nc(C)cc2C)n1	i	i	i	i	i	i
COc1ccc(C(=O)N/N=C/c2ccc(OC)c(COc3ccccc3)c2)cc1	i	i	i	i	i	i
Fc1ccc(CSc2ncnc3nc[nH]c23)cc1	i	i	i	i	1.58µM	?
Cc1ccc(SC2=C(N(C)C)C(=O)c3ccccc3C2=O)cc1	i	nt	i	8.91µM	nt	nt
O=C(Nc1nc(-c2ccco2)c(-c2ccco2)s1)C1CC(=O)N(c2ccc3c(c2)OCCO3)C1 (stereo not given)	i	i	i	10µM	i	i
Cc1ccc(CN2CCC(=O)N(Cc3ccccn3)CC2)c(C)c1	i	nt	i	nt	nt	nt
CCn1c(C)nc2cc(C(=O)N/N=C/c3ccccc3)ccc21	i	i	i	i	i	i
CC(C)c1nc(C(=O)N2CCOc3ccc(CN4CCN(c5ccccn5)CC4)cc3C2)cs1	i	nt	i	nt	nt	nt
COC(c1ccc2c(c1)CN(C(=O)Cn1nc(C)c3ccccc3c1=O)CCO2)C1CCCCC1 (stereo not given)	i	nt	i	nt	nt	nt
Cc1cc(N/N=C/c2ccccc2[N+](=O)[O-])nc(-n2nc(C)cc2C)n1	10µM	i	?	i	i	i
Cc1noc(C)c1CC(=O)N1CCOc2c(cc(-c3nc4ccccc4s3)cc2OC2CCOC2)C1 (stereo not given)	i	nt	i	nt	nt	nt
Cn1c(=O)c2c(SCC(N)=O)nc(CC(C)(C)C)nc2n(C)c1=O	i	i	i	i	6.3µM	?
CC(=O)OCCOc1nc(NC(C)C)nc(NC(C)C)n1	i	i	i	i	i	i
CC1=C(N2CC2)C(=O)C(CO)=C(N2CC2)C1=O	0.35µM	nt	0.35µM	i	nt	nt
O=C(NN=Cc1ccc(F)cc1)c1cccc(S(=O)(=O)N2CCCC2)c1	i	i	i	i[11.6 µM]	i	nt
O=Cc1ccc(C(=O)OCC(=O)NC(=O)Nc2ccccc2F)cc1	i	i	i	i	28µM	nt
CCOC(=O)N1CCN(c2c(F)cc3[nH]c(=S)[nH]c3c2Br)CC1	nt	i	nt	i	28µM	i
CC(=O)C1CCC2(O)C3CCC4=CC(=O)CCC4(C)C3CCC12C (stereo not given)	i	nt	i	i	nt	nt
SMILES	VACV mCherry inh	SARS PLP yeast	Vaccinia Venus	AMA1 RON2 block	AmpC inh no detg	AmpC inh detg
Fc1ccc(NC(=S)Nc2ccc(F)c(Cl)c2)cc1Cl	?	i	10µM	i	i	i
O=S(=O)(N[C@H]1C[C@@H](NS(=O)(=O)OCC(Cl)(Cl)Cl)C2CCCCC21)OCC(Cl)(Cl)Cl (stereo not given in full)	?	i	10µM	i	?	i
CCOc1cccc2cc(-c3csc(NC(=O)CCC(=O)NCCN4CCCCC4C)n3)c(=O)oc12 (stereo not given)	11µM	i	?	i	i	i
COC(=O)[C@@H](N)CS	i	i	i	i	i	i
CC(C)=CCC/C(C)=C/CNC(=O)C[C@H]1C[C@H](C(=O)N(C(C)C)C(C)C)[C@@]2(C)c3[nH]c4cc(-c5ccco5)ccc4c3CCN2C1=O	10µM	i	?	i	i	nt
Cn1c(=O)c2c(SCC(=O)N3CCCc4ccccc43)nc(CC(C)(C)C)nc2n(C)c1=O	?	i	11µM	i	i	?
Cc1sc2nc(CSCC(=O)N(CCC#N)c3ccccc3)[nH]c(=O)c2c1C	nt	i	nt	i	i	i

Screening data (PubChem)
